{"source": "paper PMC4336329", "about": "(PLoS ONE, 2015)", "note": "Among all 310,000 compounds or so, about 14,000 (4.5%) showed an effect of 50% or more. The effect is printed as a negative number. The sample as a whole holds a higher share of strong results than the screen did.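 Further: peak tail current of the secondary pulse compared with the same well before compound.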"}
{"molecular_target": "human ether-à-go-go-related gene (hERG) potassium channel (human, UniProt Q12809)", "sequence (Q12809 whole entry, looked up)": "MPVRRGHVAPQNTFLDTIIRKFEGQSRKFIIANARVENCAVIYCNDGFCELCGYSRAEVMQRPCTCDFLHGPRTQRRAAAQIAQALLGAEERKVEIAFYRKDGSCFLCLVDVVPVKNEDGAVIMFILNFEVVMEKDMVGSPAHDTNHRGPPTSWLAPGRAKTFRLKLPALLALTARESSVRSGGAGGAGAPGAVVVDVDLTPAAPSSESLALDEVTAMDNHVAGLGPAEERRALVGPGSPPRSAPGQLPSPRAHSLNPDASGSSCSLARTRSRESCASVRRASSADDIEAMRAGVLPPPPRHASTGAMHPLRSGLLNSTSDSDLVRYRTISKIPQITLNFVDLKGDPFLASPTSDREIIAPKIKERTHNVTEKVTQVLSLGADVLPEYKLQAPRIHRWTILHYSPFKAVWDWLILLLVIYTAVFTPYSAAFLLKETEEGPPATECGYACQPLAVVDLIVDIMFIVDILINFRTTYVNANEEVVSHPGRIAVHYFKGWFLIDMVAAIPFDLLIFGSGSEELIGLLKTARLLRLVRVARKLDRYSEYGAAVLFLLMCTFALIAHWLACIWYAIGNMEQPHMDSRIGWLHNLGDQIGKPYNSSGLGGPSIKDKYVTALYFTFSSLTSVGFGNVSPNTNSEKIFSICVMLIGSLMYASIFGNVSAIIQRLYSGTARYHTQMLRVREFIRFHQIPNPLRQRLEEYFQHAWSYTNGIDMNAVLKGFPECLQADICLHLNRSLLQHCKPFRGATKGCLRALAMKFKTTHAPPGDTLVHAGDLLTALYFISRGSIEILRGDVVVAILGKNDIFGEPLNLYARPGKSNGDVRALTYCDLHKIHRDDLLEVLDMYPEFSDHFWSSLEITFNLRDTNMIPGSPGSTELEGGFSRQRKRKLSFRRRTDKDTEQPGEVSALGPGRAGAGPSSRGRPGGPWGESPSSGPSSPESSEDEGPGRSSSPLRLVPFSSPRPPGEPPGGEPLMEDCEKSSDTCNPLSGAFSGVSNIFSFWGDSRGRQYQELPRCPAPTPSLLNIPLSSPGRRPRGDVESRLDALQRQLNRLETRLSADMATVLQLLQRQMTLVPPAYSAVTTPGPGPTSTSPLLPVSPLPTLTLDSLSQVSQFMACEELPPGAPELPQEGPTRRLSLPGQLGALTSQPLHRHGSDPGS", "test": "primary screen, population patch clamp on CHO cells stably expressing hERG; higher = less effect of the substance", "units": {"hERG current change (%, negative = inhibition) at 10uM": "%"}}
{"smiles": "CC1CCC(C(C)C)C(OC(=O)C[n+]2cc(-c3ccc(Cl)cc3)n3c2CCCCC3)C1.[Cl-]", "note": "(centres unmarked)", "hERG current change (%, negative = inhibition) at 10uM": -79.4}
{"smiles": "CC(=O)c1c(O)cc(=O)oc1-c1ccc(C)cc1", "hERG current change (%, negative = inhibition) at 10uM": 16.7}
{"smiles": "CCOC(=O)C1CCN(Cc2ccc(OC)c(OCc3ccccc3)c2)CC1", "hERG current change (%, negative = inhibition) at 10uM": -38.3}
{"smiles": "CCc1ccc(OCc2nnc(SCC(=O)NCc3ccco3)o2)cc1", "hERG current change (%, negative = inhibition) at 10uM": -55.2}
{"smiles": "O=C(c1cccc(C(=O)N2CCN(c3ccc(F)cc3)CC2)c1)N1CCN(c2ccc(F)cc2)CC1", "hERG current change (%, negative = inhibition) at 10uM": -72.5}
{"smiles": "CCN(CC)C(=O)c1ccccc1NC(=O)c1ccccc1SC", "hERG current change (%, negative = inhibition) at 10uM": -39.6}
{"smiles": "O=C(CCC(=O)N1CCN(S(=O)(=O)c2ccc(Cl)cc2)CC1)NC1CCCc2ccccc21", "note": "(centres unmarked)", "hERG current change (%, negative = inhibition) at 10uM": -52.6}
{"smiles": "N=c1c(C(=O)NCCN2CCOCC2)cc2c(=O)n3ccccc3nc2n1CCc1ccccc1", "hERG current change (%, negative = inhibition) at 10uM": -72.5}
{"smiles": "COc1cc(CN2CCN(CCc3ccccc3)C(CCO)C2)cc(OC)c1", "note": "(centres unmarked)", "hERG current change (%, negative = inhibition) at 10uM": -63.5}
{"smiles": "C=CCn1c(SCc2ccccc2C#N)nnc1-c1ccccc1O", "hERG current change (%, negative = inhibition) at 10uM": -23.7}
{"smiles": "CCN1CCN(C(=O)C2CCCN(c3ncnc4c3nc3n4CCCCC3)C2)CC1", "note": "(centres unmarked)", "hERG current change (%, negative = inhibition) at 10uM": 11.6}
{"smiles": "CCOc1ccc(N(CC(=O)NCc2ccc(Cl)cc2)S(=O)(=O)c2ccccc2)cc1", "hERG current change (%, negative = inhibition) at 10uM": 20.4}
{"smiles": "O=C(O)c1cccc(S(=O)(=O)N2CCCC(c3nc4c(nnn4Cc4ccc(F)cc4)c(=O)[nH]3)C2)c1", "note": "(centres unmarked)", "hERG current change (%, negative = inhibition) at 10uM": -15.3}
{"smiles": "CSCCC(NC(=O)c1ccccc1Cl)C(=O)N1CCCCCCC1", "note": "(centres unmarked)", "hERG current change (%, negative = inhibition) at 10uM": -6.4}
{"smiles": "CCNC(=O)Nn1c(-c2ccccc2)nc2ccccc2c1=O", "hERG current change (%, negative = inhibition) at 10uM": 22.9}
{"smiles": "CCN(CC)CCN1C(=O)C(=O)/C(=C(/O)c2ccc(OC(C)C)cc2)C1c1cccs1", "note": "(centres unmarked)", "hERG current change (%, negative = inhibition) at 10uM": 0.529}
{"smiles": "C[C@H]1CN=C(Nc2ccccc2)N1CC1CCCCCC1", "hERG current change (%, negative = inhibition) at 10uM": -24.5}
{"smiles": "Cc1ccc(N(CC(O)CON=C2c3ccccc3-c3ccccc32)S(C)(=O)=O)cc1", "note": "(centres unmarked)", "hERG current change (%, negative = inhibition) at 10uM": 15.5}
{"smiles": "Cn1c(=O)c([N+](=O)[O-])c(NCC(O)c2ccccc2)c2ccccc21", "note": "(centres unmarked)", "hERG current change (%, negative = inhibition) at 10uM": -2.03}
{"smiles": "CCN(CC)c1ccc(S(=O)(=O)N2CCOCC2)cc1NC(=O)COC(=O)COc1ccccc1C", "hERG current change (%, negative = inhibition) at 10uM": 12.7}
{"smiles": "CN1CCN(C(CNS(=O)(=O)c2ccc(Br)cc2)c2ccc3c(c2)OCO3)CC1", "note": "(centres unmarked)", "hERG current change (%, negative = inhibition) at 10uM": -79.8}
{"smiles": "COc1ccc2c(c1)C(c1ccccc1)=NNC(c1ccco1)=N2", "hERG current change (%, negative = inhibition) at 10uM": -15.7}
{"smiles": "COC(=O)c1cc(S(=O)(=O)NCC2CCN(Cc3ccc(F)cc3)CC2)c[nH]1", "hERG current change (%, negative = inhibition) at 10uM": -57}
{"smiles": "COc1ccc(Nc2nnc(-c3ccc(C(=O)NCCO)cc3)c3ccccc23)cc1", "hERG current change (%, negative = inhibition) at 10uM": -4.6}
{"smiles": "CCOc1ccccc1NC(=O)CSc1nnc2ccc(-c3ccccn3)nn12", "hERG current change (%, negative = inhibition) at 10uM": 2.41}
{"smiles": "Cc1ccc2nc(CSc3nnc(Nc4ccccc4C)s3)cc(=O)n2c1", "hERG current change (%, negative = inhibition) at 10uM": -43}
{"smiles": "CCOc1ccc(NC(=O)COC(=O)c2c(OC)cccc2OC)cc1", "hERG current change (%, negative = inhibition) at 10uM": -1.27}
{"smiles": "CCN1CCN(Cc2ccc(NC(=O)c3ccc(C)c(NC(=O)N4CCNC4=O)c3)cc2C(F)(F)F)CC1", "hERG current change (%, negative = inhibition) at 10uM": 1.09}
{"smiles": "O=C1CCCC2=C1C(c1ccccc1)C1C(=O)c3ccccc3C1=N2", "note": "(centres unmarked)", "hERG current change (%, negative = inhibition) at 10uM": 6.16}
{"smiles": "O=C(NNC(=S)Nc1ccccc1Cl)c1ccccc1", "hERG current change (%, negative = inhibition) at 10uM": 5.93}
{"smiles": "C=CCNC(=O)N1CCc2[nH]c3ccc(F)cc3c2C1", "hERG current change (%, negative = inhibition) at 10uM": 6.56}
{"smiles": "COc1ccc(NC(=O)CN(C)S(=O)(=O)c2cccc3nsnc23)cc1", "hERG current change (%, negative = inhibition) at 10uM": -21.9}
{"smiles": "COc1cc2c(cc1OC)C(c1ccccc1Cl)N(C)CC2", "note": "(centres unmarked)", "hERG current change (%, negative = inhibition) at 10uM": 1.73}
{"smiles": "CCCCC1=CC2=CC(=O)C(C)(OC(=O)CC)C(=O)C2=CN1c1ccccc1", "note": "(centres unmarked)", "hERG current change (%, negative = inhibition) at 10uM": 1.5}
{"smiles": "CCOC(=O)CC1C(=O)NCCN1C(=O)c1c(F)cccc1F", "note": "(centres unmarked)", "hERG current change (%, negative = inhibition) at 10uM": 16.1}
{"smiles": "O=C(c1ccc2nc[nH]c2c1)N1CCN(c2cccc(C(F)(F)F)c2)CC1", "hERG current change (%, negative = inhibition) at 10uM": -11.4}
{"smiles": "CCN(CC)C(CNC(=O)CSc1nnnn1-c1cccc(F)c1)c1ccco1", "note": "(centres unmarked)", "hERG current change (%, negative = inhibition) at 10uM": -16.4}
{"smiles": "COc1ccccc1C(=O)NNC(=O)c1ccc(Br)o1", "hERG current change (%, negative = inhibition) at 10uM": 14}
{"smiles": "Cc1ccc(S(=O)(=O)Nc2cccc(C(=O)NCC3CCCO3)c2)cc1F", "note": "(centres unmarked)", "hERG current change (%, negative = inhibition) at 10uM": 2.12}
{"smiles": "COc1ccc(CNC(=O)CCS(=O)(=O)c2ccc(Br)cc2)cc1", "hERG current change (%, negative = inhibition) at 10uM": 7.33}
{"smiles": "COc1cc(C)cc(CN2CC=C(c3ccccc3)CC2)c1O", "hERG current change (%, negative = inhibition) at 10uM": -51.4}
{"smiles": "N#CCc1cc2ccc3cccc4ccc(c1)c2c34", "hERG current change (%, negative = inhibition) at 10uM": 16.2}
{"smiles": "Cc1cccc(NC(=O)c2ccccc2NC(=O)c2ccccc2)n1", "hERG current change (%, negative = inhibition) at 10uM": -0.693}
{"smiles": "COc1cc2c(cc1OC)C(C)N(S(=O)(=O)c1cccs1)CC2", "note": "(centres unmarked)", "hERG current change (%, negative = inhibition) at 10uM": -12.9}
{"smiles": "O=C(/N=C1\\NC(=O)C(F)(C(F)(F)F)S1)NC1CCCCC1", "note": "(centres unmarked)", "hERG current change (%, negative = inhibition) at 10uM": 13}
{"smiles": "NC(=O)C1(N2CCCCC2)CCN(C(=O)c2ccc(-n3cnnn3)cc2)CC1", "hERG current change (%, negative = inhibition) at 10uM": -30.6}
{"smiles": "CC(O)CNCCCOc1ccc(Cl)cc1C(C)(C)C.O=C(O)C(=O)O", "note": "(centres unmarked)", "hERG current change (%, negative = inhibition) at 10uM": -15.9}
{"smiles": "CC1(CC(=O)N/N=C/c2cc3c(cc2Br)OCO3)OCCO1", "hERG current change (%, negative = inhibition) at 10uM": 15.5}
{"smiles": "Fc1ccc(/C=N/Nc2nccnc2Cl)cc1", "hERG current change (%, negative = inhibition) at 10uM": 9.05}
{"smiles": "CCCOc1ccc(N2CC(C(=O)Nc3ccccc3C(=O)NCc3ccco3)CC2=O)cc1", "note": "(centres unmarked)", "hERG current change (%, negative = inhibition) at 10uM": -71.5}
{"smiles": "O=C1CC(=O)N(CCc2ccccc2)C(=O)N1CCc1ccccc1", "hERG current change (%, negative = inhibition) at 10uM": 6.19}
{"smiles": "COC(=O)C1CN(C(=O)C(C)Oc2ccccc2F)c2ccccc2O1", "note": "(centres unmarked)", "hERG current change (%, negative = inhibition) at 10uM": 15.6}
{"smiles": "O=C(c1ccc(-c2ccccc2)cc1)N1CCN(c2ncccn2)CC1", "hERG current change (%, negative = inhibition) at 10uM": -5.92}
{"smiles": "COc1ccc(-c2c[n+](CC(=O)OC3CC(C)CCC3C(C)C)c3n2CCC3)cc1.[Cl-]", "note": "(centres unmarked)", "hERG current change (%, negative = inhibition) at 10uM": -69.3}
{"smiles": "CCOC(=O)c1ccc2c(c1)n(CCO)c(C)[n+]2CC.[I-]", "hERG current change (%, negative = inhibition) at 10uM": 10.6}
{"smiles": "C=CCn1c(SCC(=O)Nc2c(C)n(C)n(-c3ccccc3)c2=O)nc2sc(C)c(-c3ccccc3)c2c1=O", "hERG current change (%, negative = inhibition) at 10uM": -54}
